Source: PubChem BioAssay
Pf growth 96h: Primary qHTS for delayed death inhibitors of the malarial parasite plastid, 96 hour incubation. P. falciparum luciferase reporter growth, 96 h. Potency, µM (doses to about 28.7 µM), without a hit: top-dose activity change, negative = inhibition, actives largely listed as inhibitors. 320,000 compounds, 6.9% hits; further: potency means the concentration at half of the fitted maximal effect; on the % scale 0 is the no-effect control and ±100 the full control effect
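Cell-based qHTS: luciferase-tagged P. falciparum in erythrocytes (2% hematocrit, 0.05% parasitemia final) incubated with compounds for 96 hours, 37 C, 5% CO2; luciferase detection reagent then added and luminescence measured.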
Shiga toxin inh: A qHTS for Small Molecule Inhibitors of Shiga Toxin. Vero cells, Shiga toxin protein synthesis inhibition reporter. 290,000 compounds, 9.2% hits. AID 2315, 2010. inhibition, % at 38.7 µM; in the data active means inhibition mostly above about 28%, no sharp cut-off; inactive means mostly below about 43%; further: 0% is about no effect
CHX counter: Cycloheximide Counterscreen for Small Molecule Inhibitors of Shiga Toxin; cell reporter, cycloheximide protein synthesis inhibition counterscreen; 300,000 compounds, 12% hits; max response, %; in the data active means max response mostly above about 13%, no sharp cut-off; inactive means mostly below about 14%; further: read at 38.3 µM for the half of the compounds with a filed dose; 0% is about no effect
Pf growth 48h: Primary qHTS for delayed death inhibitors of the malarial parasite plastid, 48 hour incubation | P. falciparum luciferase growth in erythrocytes, 48 h | Potency, µM (top dose mostly 28.7 µM), inactives show at the highest dose activity change, negative = inhibition, most hits filed as inhibitors | 310,000 compounds, 5.9% hits; further: potency means the concentration at half of the fitted maximal effect; on the % scale 0 is the no-effect control and ±100 the full control effect
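Here the parasites carry a stable luciferase gene and grow inside erythrocytes in Albumax-based RPMI medium with compound for one erythrocytic cycle. Activity is scored as loss of luminescent signal.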
* = called active by the depositor; i = inactive; u = inconclusive; x = not tested or not shown. An excerpt weighted towards active compounds, which were near 21% of everything screened. Unless noted, the call rests on the fitted dose curve; in most records, active means well fitted inhibition curve with a large enough effect; inconclusive means small, poorly fitted or top-dose-only effect, or another doubt; inactive means no such curve, though single readings can be large or run the other way.

SMILES	Pf growth 96h	Shiga toxin inh	CHX counter	Pf growth 48h
CC(=O)c1ccc(S(=O)(=O)NC2CC(=O)N(c3ccc(Cl)cc3)C2)cc1 (stereo not given)	-6%	x	x	-21%
O=C(CNS(=O)(=O)c1ccccc1)Nc1ccc2c(c1)OCO2	-2%	16	9	27%
CC(C)Cn1c(-c2ccc(C#N)cc2)nc2c1c(=O)[nH]c(=O)n2CC(C)C	10µM*	-10	2	x
Nc1nc(-c2ccc3c(c2)CCO3)cs1	u	98*	38*	124%
CCCCCSc1nc2c(c(=O)[nH]c(=O)n2C)n1C(C)C	12µM*	-9	-5	u
Cc1ccc(-c2ccc(=O)n(CCC(=O)N3CCC4(CC3)OCCO4)n2)cc1	u	138*	46*	30%
Cc1ccc(C(=O)CCC(=O)OCC(=O)N(C)c2c(N)n(Cc3ccccc3)c(=O)[nH]c2=O)cc1	3%	x	x	0%
O=Cc1cn(-c2ccccc2)nc1-c1cc2ccccc2oc1=O	x	61	-2	24%
NS(=O)(=O)c1ccc(CCNCC(=O)NCc2ccccc2Cl)cc1	-1%	14	-4	x
CCOCCCN(C)C1CCN(C(=O)c2oc3ccccc3c2NC(=O)Cc2ccc(F)cc2)CC1	36%	-3	-5	u
CNCC(C)COc1ccccc1OCc1ccccc1 (stereo not given)	12µM*	-17	-3	u
CC(OC(=O)Cc1ccccc1[N+](=O)[O-])C(=O)NC(=O)NC1CCCCC1 (stereo not given)	32%	x	x	29%
CC1CCCCC1NS(=O)(=O)c1ccc(S(=O)(=O)N2CCN(CCC#N)CC2)cc1 (stereo not given)	-24%	12	6	13µM*
CC(=O)c1ccc(NC(=O)C2CCCNC2=O)cc1 (stereo not given)	5.2µM*	5	5	15%
O=c1[nH]c(=S)[nH]c(O)c1N=Nc1ccc(-c2ccccc2)cc1[N+](=O)[O-]	235%	58*	17*	27%
O=C(NCC1CCCCC1)c1ccc([N+](=O)[O-])cc1	7%	16	12	141%
COc1ccc(OCCNC(=O)c2ccccc2OCC(=O)N2CCCCC2)cc1	10%	2	-2	u
N#C/C(=N\Nc1ccc(Cl)cc1)C(=N)N1CCCCCC1	0%	145*	43*	351%
CCN(CC)S(=O)(=O)c1cc([N+](=O)[O-])ccc1NNC(=O)Nc1ccc(Cl)c(Cl)c1	-98%	-14	6	x
Cc1nc(-c2ccc(NC(=O)C(C)(C)C)cc2)c(-c2ccccc2)o1	4.1µM*	13	-1	x
O=C(COC(=O)c1cc(-c2cccc(Br)c2)nc2ccccc12)NCC1CCCO1 (stereo not given)	73%	14	1	11%
COc1cc(-c2nc(-c3cccc(C(F)(F)F)c3)no2)cc(OC)c1OC	12µM*	-9	-2	u
O=C1C(Nc2ccccc2)=C/C(=N/S(=O)(=O)c2cccs2)c2ccccc21	0.52µM*	16	11	0.52µM*
O=c1[nH]c2cc3c(cc2cc1C(c1nnnn1Cc1ccccc1)N1CCCc2ccccc21)OCO3 (stereo not given)	28%	44*	16*	1%
Cc1oc(-c2ccc3c(c2)OCCO3)cc1C(=O)NCC(=O)O	1%	-10	-3	u
SMILES	Pf growth 96h	Shiga toxin inh	CHX counter	Pf growth 48h
COc1cc2c(cc1OC)-c1c(OC)c(OC)cc3c1[C@H](C2)[N+](C)(C)CC3	0.37µM*	-12	-4	u
CC(=O)Nc1ccc(NC(=O)C(C)OC(=O)C2CCN(S(=O)(=O)c3ccc4c(c3)OCCO4)CC2)cc1 (stereo not given)	1%	x	x	u
CSc1nnc2c(n1)c(C)nn2-c1cccc(C)c1	56%	36*	20*	84%
O=C(Nc1ccc2c(c1)CCC2)c1cnc(Cl)c(Cl)c1	231%	103*	67*	183%
N#CC(c1ccc(O)cc1)c1ncc(C(F)(F)F)cc1Cl (stereo not given)	16%	-7	-3	i
COc1cccc(NC(=O)C(C)OC(=O)CCCNC(=O)c2ccc(Cl)cc2)c1 (stereo not given)	52%	100*	25*	38%
CN1CCC(N(C)C(=S)Nc2ccc(F)cc2)CC1	9%	-3	-1	336%
COc1cc(C(=O)NCC(c2cccs2)N2CCc3ccccc32)cc(OC)c1OC (stereo not given)	57%	x	x	u
Cc1c(N=Cc2c(O)n(Cc3ccco3)c(=O)c3ccccc23)c(=O)n(-c2ccccc2)n1C	17%	6	1	12µM*
O=C1c2ccccc2NC(c2ccc(Br)o2)N1O (stereo not given)	103%	x	x	147%
CCOC(=O)CSc1nc2cccnc2n1C	u	9	14	7%
